Assay results taken from PubChem BioAssay.
Results filed as inconclusive are left out. Activity calls are given as the source filed them.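 The calls were made as follows, unless noted: active = RAM network inhibition above 8.4% in each of two replicates, 3 SD over the compound average; inconclusive = above 8.4% inhibition in only one replicate; inactive = 8.4% inhibition or less in each replicate.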

How the values were obtained:
[1] = Her2 expression decrease, cell viability multiplex – SKBR3 breast tumor cells, AlphaScreen, ATP viability, primary screen (AID 461;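 active = Her2 level under about 52% in both replicate screens, with viability over 70% of control, limit read from the data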;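 as to Her2 level: lower value means less Her2 protein in the cells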;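 as to viability: percent of carrier control wells set as 100% viability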); conditions: SKBR3 Her2 protein level, 18-24 h, measured here: SKBR3 viability, ATP luminescence, at 10 µM
[2] = molecular target: Receptor tyrosine-protein kinase erbB-2 (Homo sapiens) (UniProt P04626); test: as above; conditions: 18-24 h, at 10 µM, stronger effect = lower value
[3] = reduced viability of SK-BR-3 breast cancer cells – cell-based, 24 h, human, pilot screen (AID 572;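 active = viability at or below 10% of carrier control in both of two separate runs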;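 also: compound exposure lasted between 18 and 24 h rather than exactly 24 h; 100% = carrier-treated control wells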); conditions: SK-BR-3 viability, CellTiter-Glo luminescence, at 10 µM, stronger effect = lower value
[4] = HUVEC growth inhibition – cell-based, human, primary screen (AID 575;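 active = viability at or below 30% in both replicate assays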;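 also: 100% = median of untreated cell wells with 0.1% DMSO on each plate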); conditions: HUVEC proliferation, CellTiter-Glo luminescence, 72 h; at 10 µM; stronger effect = lower value
[5] = H69AR cell proliferation blockers – human, duplicate replicates, primary screen (AID 580;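 active = viability at or under a set limit in both replicates, limit being median viability minus 3 SD, cut at about 48% in these data, passing the limit was not always enough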;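 also: 100% = mean luminescence of untreated wells and 0% = no signal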); conditions: H69AR lung tumor cells viability, ATP luminescence, 72 h; at 10 µM; stronger effect = lower value
[6] = MRP1 drug-resistance reversers in H69AR cells – cell-based, doxorubicin co-treatment, pilot screen (AID 601;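 active = viability loss from added drug above about 55%, and viability with drug at most 40%, in both replicates, limit read from the data, passing the limit was not always enough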); conditions: CellTiter-Glo, 72 h, at 10 µM; for differential viability (reversal): stronger effect = higher value
[7] = yeast transport mutant growth inhibition pilot in 384-well plates, post-Golgi transport modulator project (AID 636; in the data active = inhibition above about 31%); conditions: absorbance 615 nm, about 18 h, stronger effect = higher value
[8] = growth suppression of yeast trafficking mutant, preliminary HTS, modulators of trafficking downstream of Golgi apparatus project, 1536-format plate, OD 615 nm (AID 637; in the data active = inhibition above about 30%); conditions: yeast transport mutant growth, absorbance 615 nm, 18 h; stronger effect = higher value
[9] = S. cerevisiae growth inhibition in permissive medium (OD615), pilot counter-assay for S. cerevisiae lifespan shortening project, permissive growth control (AID 705;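 active = growth inhibition above 25% in both replicates, a cutoff set 3 SD above the mean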); conditions: OD615, 24 h, at 10 µM, stronger effect = higher value
[10] = S. cerevisiae growth inhibition in restrictive medium, OD615, pilot screen, restrictive growth control, yeast lifespan reduction project (AID 706;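 active = growth inhibition above a set limit, 3 SD over mean compound inhibition, in both replicates, cut at about 43% in these data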;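 also: modified DeaD lifespan yeast strain shifted to restrictive glucose medium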); conditions: OD615, 48 h, at 10 µM, stronger effect = higher value
[11] = doxorubicin toxicity protection in MRP-1 cells – H69AR cells, CellTiter-Glo, duplicate, MRP-1 activator project, pilot screen (AID 807;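 active = viability increase at or above a cutoff of the median across tested compounds plus 3 SD, cut at about 8.5% in these data, passing the limit was not always enough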;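 also: compound pretreatment 18-22 h then 72 h combined with doxorubicin; 0% = doxorubicin alone and 100% = vehicle without doxorubicin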); conditions: H69AR viability with doxorubicin, CellTiter-Glo luminescence; at 10 µM; stronger effect = higher value
[12] = viability of HCT116 without oncogenic beta-catenin – human colon tumor cells, pilot screen (AID 823;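 active = cell viability at or below a set limit in both duplicate runs, the limit being the all-compound median minus 4 SD, cut at about 23% in these data, passing the limit was not always enough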;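 also: 0% = wells killed by 20 µM Hyamine and 100% = untreated DMSO cell wells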); conditions: HCT116 beta-catenin knockout viability, CellTiter-Glo, 60 h; at 10 µM; stronger effect = lower value
[13] = viability of PTEN-null HCT116 cells – cell-based, HCT116 clonal line, CellTiter-Glo, pilot screen (AID 824;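 active = viability at or below 27.92% in each of two runs, the all-compound median minus 4 SD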;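 also: 0% = 20 µM Hyamine control and 100% = vehicle cell control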); conditions: HCT116 PTEN-deleted viability, 60 h, at 10 µM, stronger effect = lower value
[14] = RAM pathway blockade in budding yeast – dse1pr::URA3 reporter, 5-FOA selection, pilot screen (AID 869;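 active = inhibition over a set limit, the all-compound mean plus 3 SD, in both replicate runs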;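 also: 0% = DMSO wells with no growth and 100% = 10 µM 1-NA-PP1 with full growth; RAM network block rescues cells from 5-FOA so hits raise OD615 growth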); conditions: S. cerevisiae dse1pr::URA3 5-FOA growth, OD615, 2 d; at 10 µM; stronger effect = higher value; strain carries analog-sensitive mutant Cbk1 kinase
[15] = RAM signaling pathway blockade in yeast – S. cerevisiae, Pdr1DBD-CYC8 efflux-inhibited sensitized strain, primary screen (AID 1298);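 also: 0% = DMSO untreated cells without growth and 100% = 10 µM 1-NA-PP1 full growth; higher means more yeast growth rescued from 5-FOA killing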; conditions: S. cerevisiae cbk1-as DSE1-URA3 strain, 5-FOA growth OD615, 2 d; at 50 µM; stronger effect = higher value
[16] = H69AR cells + 2 uM doxorubicin, measured here: viability with 2 uM doxorubicin, stronger effect = lower value
[17] = H69AR cells, compound alone cytotoxicity

Chain of Receptor tyrosine-protein kinase erbB-2 (Homo sapiens) (P04626 whole entry, looked up): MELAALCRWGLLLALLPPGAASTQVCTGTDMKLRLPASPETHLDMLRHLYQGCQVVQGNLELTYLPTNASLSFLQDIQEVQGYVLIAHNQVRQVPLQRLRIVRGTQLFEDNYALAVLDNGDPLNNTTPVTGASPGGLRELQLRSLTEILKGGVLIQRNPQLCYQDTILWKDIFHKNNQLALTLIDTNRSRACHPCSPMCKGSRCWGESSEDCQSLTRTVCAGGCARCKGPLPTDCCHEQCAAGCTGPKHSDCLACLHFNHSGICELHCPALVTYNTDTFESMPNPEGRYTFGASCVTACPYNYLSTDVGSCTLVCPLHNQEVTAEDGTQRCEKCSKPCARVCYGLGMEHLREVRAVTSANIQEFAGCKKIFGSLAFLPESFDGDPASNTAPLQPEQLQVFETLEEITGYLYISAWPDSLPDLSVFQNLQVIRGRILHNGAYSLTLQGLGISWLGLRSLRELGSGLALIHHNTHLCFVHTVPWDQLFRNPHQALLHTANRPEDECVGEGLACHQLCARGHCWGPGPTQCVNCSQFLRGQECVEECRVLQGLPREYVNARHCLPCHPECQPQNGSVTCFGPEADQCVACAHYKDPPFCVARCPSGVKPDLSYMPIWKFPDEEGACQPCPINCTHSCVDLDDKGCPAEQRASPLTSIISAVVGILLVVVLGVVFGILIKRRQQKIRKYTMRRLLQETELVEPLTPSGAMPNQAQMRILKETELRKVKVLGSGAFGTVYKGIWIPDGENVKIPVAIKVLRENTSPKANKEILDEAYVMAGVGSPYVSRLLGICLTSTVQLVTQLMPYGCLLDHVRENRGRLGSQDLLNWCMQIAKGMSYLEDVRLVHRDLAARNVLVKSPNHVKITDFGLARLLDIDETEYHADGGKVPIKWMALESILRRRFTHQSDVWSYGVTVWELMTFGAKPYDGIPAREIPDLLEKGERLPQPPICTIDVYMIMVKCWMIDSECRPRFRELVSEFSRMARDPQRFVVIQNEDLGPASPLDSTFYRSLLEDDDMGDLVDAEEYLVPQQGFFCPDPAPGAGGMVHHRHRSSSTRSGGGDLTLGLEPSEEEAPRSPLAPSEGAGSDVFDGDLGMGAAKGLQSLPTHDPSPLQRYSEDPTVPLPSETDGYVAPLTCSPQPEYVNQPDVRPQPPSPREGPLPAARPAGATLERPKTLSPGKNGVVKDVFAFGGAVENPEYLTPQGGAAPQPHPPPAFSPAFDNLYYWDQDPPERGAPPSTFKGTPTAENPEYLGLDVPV

| SMILES | viability [1] | Her2 level [2] | viability [3] | viability [4] | viability [5] | differential viability (reversal) ([6]; H69AR cells + 2 uM doxorubicin) | viability [6, 16] | viability [6, 17] | inhibition [7] | inhibition [8] | growth inhibition [9] | growth inhibition [10] | viability increase [11] | viability [12] | viability [13] | inhibition [14] | RAM network inhibition [15] |
| --- | --- | --- | --- | --- | --- | --- | --- | --- | --- | --- | --- | --- | --- | --- | --- | --- | --- |
| O=C(C1CCC(CNc2c(N3CCCCC3)c(=O)c2=O)CC1)N1CCc2ccccc2C1 (stereo not drawn) | 95% | 93.5% (inactive) | 95% (inactive) | 107% (inactive) | 91.8% (inactive) | 9.49% (inactive) | 82.3% | 91.8% | -0.53% (inactive) | 0% (inactive) | -4.97% (inactive) | -4.18% (inactive) | -3.33% (inactive) | 87.5% (inactive) | 83.2% (inactive) | -0.07% (inactive) | 2.9% (inactive) |
| COc1ccc(N2CCN(C(c3ccccc3)c3sc4nc(C)nn4c3O)CC2)cc1 (stereo not drawn) | 91.5% | 101% (inactive) | 91.5% (inactive) | 82.2% (inactive) | 90% (inactive) | -8.41% (inactive) | 98.4% | 90% | -4.93% (inactive) | -2.17% (inactive) | 1.81% (inactive) | -0.505% (inactive) | -1.28% (inactive) | 96.8% (inactive) | 97.3% (inactive) | 2.81% (inactive) | -0.02% (inactive) |
| Cc1cc(C)cc(N(CC(=O)NC2CCC(C)CC2)S(=O)(=O)c2c(C)noc2C)c1 (stereo not drawn) | 104% | 101% (inactive) | 104% (inactive) | 94% (inactive) | 88.1% (inactive) | 4.2% (inactive) | 83.8% | 88.1% | -3.59% (inactive) | -5.67% (inactive) | -23.2% (inactive) | -18.5% (inactive) | -1.82% (inactive) | 97.5% (inactive) | 94.9% (inactive) | 2.36% (inactive) | 11.3% (inactive) |
| CCCCCn1c(CN2CCN(C(=O)c3ccco3)CC2)nc2c1c(=O)n(C)c(=O)n2C | 96.5% | 103% (inactive) | 96.5% (inactive) | 92.8% (inactive) | 77.5% (inactive) | 27.9% (inactive) | 49.5% | 77.5% | -5.6% (inactive) | -5.83% (inactive) | -0.285% (inactive) | -8.78% (inactive) | -2.57% (inactive) | 93.6% (inactive) | 93.2% (inactive) | -0.2% (inactive) | 1.17% (inactive) |
| c1nc(NCC2CCCO2)c2[nH]cnc2n1 (stereo not drawn) | 83.5% | 91.5% (inactive) | 83.5% (inactive) | 93.4% (inactive) | 91.1% (inactive) | 7.82% (inactive) | 83.3% | 91.1% | -1.84% (inactive) | 4% (inactive) | -10% (inactive) | -5.46% (inactive) | 0.98% (inactive) | 100% (inactive) | 99.7% (inactive) | 1.3% (inactive) | 1.7% (inactive) |
| CCCCn1c(CNC(=O)CCC)nc2ccccc21 | 116% | 102% (inactive) | 116% (inactive) | 87.8% (inactive) | 91.8% (inactive) | 3.83% (inactive) | 87.9% | 91.8% | -5.2% (inactive) | -4.67% (inactive) | -9.17% (inactive) | -13.8% (inactive) | -2.97% (inactive) | 104% (inactive) | 100% (inactive) | -0.485% (inactive) | 1.51% (inactive) |
| CCOc1ccc(N(CC(=O)NC2CCCC(C)C2C)S(=O)(=O)c2c(C)noc2C)cc1 (stereo not drawn) | 89.5% | 81.5% (inactive) | 89.5% (inactive) | 64.3% (inactive) | 73.1% (inactive) | 6.81% (inactive) | 66.3% | 73.1% | 1.41% (inactive) | 13.5% (inactive) | -9.98% (inactive) | -14.4% (inactive) | -1.09% (inactive) | 82.8% (inactive) | 83.6% (inactive) | 0.98% (inactive) | 6.62% (inactive) |
| CCCCN(C)C(=O)c1cn(C)c2ccc(S(=O)(=O)N(C)C)cc2c1=O | 96% | 102% (inactive) | 96% (inactive) | 102% (inactive) | 102% (inactive) | 6.23% (inactive) | 95.5% | 102% | 0.13% (inactive) | -4.5% (inactive) | -3.25% (inactive) | 3.02% (inactive) | 0.32% (inactive) | 100% (inactive) | 108% (inactive) | 0.805% (inactive) | 2.99% (inactive) |
| COc1cccc2cc(C(=O)OC3CCN(C)CC3)c(=O)oc12 | 96% | 103% (inactive) | 96% (inactive) | 94.7% (inactive) | 105% (inactive) | 18.2% (inactive) | 86.5% | 105% | -3.08% (inactive) | 0.67% (inactive) | -7.33% (inactive) | -8.68% (inactive) | -3.68% (inactive) | 104% (inactive) | 107% (inactive) | -0.245% (inactive) | 2.9% (inactive) |
| CCn1c(=O)cc(OCC(=O)Nc2nc(C)cs2)c2ccccc21 | 83.5% | 84.5% (inactive) | 83.5% (inactive) | 61.6% (inactive) | 94.8% (inactive) | 2.11% (inactive) | 92.7% | 94.8% | -3.73% (inactive) | -1.67% (inactive) | -10.5% (inactive) | -9.12% (inactive) | -2.41% (inactive) | 93.2% (inactive) | 86.9% (inactive) | 1.33% (inactive) | 2.84% (inactive) |
| COc1ccc(C)cc1NC(=O)C1CCN(S(=O)(=O)c2cccc3cccnc23)CC1 | 80.5% | 94.5% (inactive) | 80.5% (inactive) | 102% (inactive) | 90.9% (inactive) | 4.79% (inactive) | 86.1% | 90.9% | -5.33% (inactive) | -1.48% (inactive) | -0.795% (inactive) | -2.36% (inactive) | -2.44% (inactive) | 95.3% (inactive) | 86% (inactive) | 1.77% (inactive) | 4.45% (inactive) |
| Cc1ccc(-c2nc3cc(NC(=O)C(C)C)ccc3o2)cc1 | 87% | 112% (inactive) | 87% (inactive) | 73.5% (inactive) | 82.4% (inactive) | -1.22% (inactive) | 83.6% | 82.4% | -1.92% (inactive) | -10.3% (inactive) | -11.2% (inactive) | -21.9% (inactive) | -5.7% (inactive) | 82.6% (inactive) | 73.5% (inactive) | 3.04% (inactive) | 5.12% (inactive) |
| CC(=O)NCc1nc2ccccc2n1C(C)C | 104% | 108% (inactive) | 104% (inactive) | 84.2% (inactive) | 92.3% (inactive) | 10% (inactive) | 82.3% | 92.3% | -4.93% (inactive) | -4.83% (inactive) | -13.7% (inactive) | -29.9% (inactive) | -0.81% (inactive) | 105% (inactive) | 95.5% (inactive) | 0.84% (inactive) | 3.6% (inactive) |
| COC(=O)C1=C(C)Nc2nnnn2C1c1ccc(Cl)cc1Cl (stereo not drawn) | 110% | 80% (inactive) | 110% (inactive) | 114% (inactive) | 93.3% (inactive) | -5.04% (inactive) | 98.4% | 93.3% | -1.97% (inactive) | -0.63% (inactive) | 2.67% (inactive) | -1.33% (inactive) | -5.06% (inactive) | 98% (inactive) | 91.5% (inactive) | 0.54% (inactive) | 0.11% (inactive) |
| COc1cc(NC(=O)CC(C)C)ccc1NC(=O)c1ccco1 | 94.5% | 93% (inactive) | 94.5% (inactive) | 103% (inactive) | 109% (inactive) | 15.9% (inactive) | 93.1% | 109% | -3.92% (inactive) | -9.68% (inactive) | -3.81% (inactive) | -1.97% (inactive) | -0.27% (inactive) | 100% (inactive) | 96.2% (inactive) | 0.825% (inactive) | 0.51% (inactive) |
| CC(=O)Nc1cccc(NC(=O)c2ccco2)c1 | 94% | 94% (inactive) | 94% (inactive) | 108% (inactive) | 91.5% (inactive) | -0.085% (inactive) | 91.6% | 91.5% | -2.21% (inactive) | -11.7% (inactive) | -5.76% (inactive) | -3.89% (inactive) | -4.18% (inactive) | 99.6% (inactive) | 98.1% (inactive) | 1.83% (inactive) | 0.76% (inactive) |
| Nc1cccc2c1C(=O)N(c1ccccc1)C2=O | 95% | 97% (inactive) | 95% (inactive) | 91.4% (inactive) | 98.8% (inactive) | 14.7% (inactive) | 84.1% | 98.8% | -3.87% (inactive) | -1.48% (inactive) | -10.6% (inactive) | -8.73% (inactive) | -2.17% (inactive) | 106% (inactive) | 95.2% (inactive) | 1.5% (inactive) | 0.47% (inactive) |
| COc1ccc(C2CC(c3ccc(OC)cc3)n3nc(N)nc3N2)cc1 (stereo not drawn) | 97.5% | 98% (inactive) | 97.5% (inactive) | 88% (inactive) | 82.2% (inactive) | -2.91% (inactive) | 85.1% | 82.2% | 0.77% (inactive) | 0.17% (inactive) | 7.76% (inactive) | 16.3% (inactive) | 0.09% (inactive) | 105% (inactive) | 98.1% (inactive) | 1.62% (inactive) | 3.07% (inactive) |
| COC(=O)C1=C(N)OC2=C(C(=O)CCC2)C1c1cccs1 (stereo not drawn) | 110% | 85% (inactive) | 110% (inactive) | 93.7% (inactive) | 101% (inactive) | 17.8% (inactive) | 83.2% | 101% | -4.19% (inactive) | 4.1% (inactive) | -2.24% (inactive) | -6.3% (inactive) | -2.89% (inactive) | 94.9% (inactive) | 92.9% (inactive) | 2.75% (inactive) | 4.64% (inactive) |
